Sampled rows, rich in hits. Any-hit rate of the full collection: about 2.5%.
Cruzain inh Det = cruzain (T. cruzi) inhibition with detergent; P25779; purified cruzain, Z-FR-AMC fluorescence, 0.01% Triton; Potency, µM, inactives show max response, negative = inhibition, most hits filed as inhibitors; actives 0.43% (n = 200,000); AID 1478;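 further: plate controls were neutral wells for no effect and buffer without enzyme for full effect; nearly all actives have a fitted effect of over 40% in size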
Target sequence (P25779 123-467 limits assumed): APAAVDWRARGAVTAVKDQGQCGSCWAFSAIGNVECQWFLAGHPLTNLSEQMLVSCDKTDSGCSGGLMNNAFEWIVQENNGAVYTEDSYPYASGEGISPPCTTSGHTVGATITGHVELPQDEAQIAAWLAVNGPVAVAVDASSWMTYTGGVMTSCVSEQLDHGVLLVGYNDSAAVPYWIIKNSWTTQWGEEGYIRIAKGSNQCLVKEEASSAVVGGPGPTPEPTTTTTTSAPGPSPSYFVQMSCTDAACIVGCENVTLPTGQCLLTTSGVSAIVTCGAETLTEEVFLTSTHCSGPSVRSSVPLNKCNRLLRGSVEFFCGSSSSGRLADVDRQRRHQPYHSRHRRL
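15 min RT preincubation of 1.5 nM cruzain with compound, then 2 uM Z-FR-AMC added; kinetic AMC fluorescence, 60 s delta. Triton X-100 0.01%, pH 5.5.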
Cruzain inh noDet = blocks cruzain activity in detergent-free assay; Potency, µM, inactives show max response, negative = inhibition, hits mostly inhibitors; P25779; actives 2.3% (n = 200,000); AID 1476; purified cruzain, Z-FR-AMC fluorescence, no detergent;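 further: plate controls were enzyme without inhibitor for no effect and buffer without enzyme for full effect; nearly all actives have a fitted effect of over 40% in size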
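Detergent-free condition (0.00005% Triton X-100) in acetate buffer pH 5.5 with DTT. 1.5 nM enzyme and compound were pre-mixed 15 min, then 2 uM Z-FR-AMC substrate added; reaction progress from fluorescence change between first and third reads (60 s).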
* = called active by the depositor; ? = inconclusive. The call rests on the fitted dose curve; in most records, active means well fitted curve in the direction sought with a large enough effect; inconclusive means small, poorly fitted or top-dose-only effect, or another doubt; inactive means no such curve, though single readings can be large; an effect the other way counts as inactive or inconclusive. Potency means the concentration at half of the fitted maximal effect.

SMILES | Cruzain inh Det | Cruzain inh noDet
CCC(CO)NC(=O)[C@@H]1C=C2c3cccc4[nH]cc(c34)C[C@H]2N(C)C1 (stereo not given in full) | -8% | ?
O=C(CNC(=O)c1ccccc1F)OCc1cc(=O)n2nc(C3CCCCC3)sc2n1 | -9% | -6%
Cc1ccc(-c2nnc(Nc3ccc(Cl)c(Cl)c3)c3ccccc23)cc1S(=O)(=O)NCCO | -2% | 15%
COC(=O)[C@H]1C[C@H]2CC[C@H](O)C[C@H]2N1Cc1c(F)cccc1Cl | -5% | -4%
CNc1oc(-c2ccc(Cl)cc2)nc1P(=O)(c1ccccc1)c1ccccc1 | 13µM* | ?
O=C(NNC(=S)NC(=O)c1cccs1)c1ccc(NC(=O)c2ccccc2)cc1 | 1% | 20µM*
Cc1ccc(NS(=O)(=O)c2cc(-c3cnc(C4CC4)o3)ccc2C)cc1Cl | -1% | -30%
Cc1nc(C)c(CCNS(=O)(=O)c2ccc(F)cc2)s1 | -8% | -8%
CCS(=O)(=O)NCCc1csc2nc(-c3ccc(C)cc3)nn12 | -5% | -6%
CCOC(=O)c1[nH]c2ccc(OC)cc2c1NC(=O)c1nonc1C | 6% | 4%
COc1ccc(-c2cn3cccnc3n2)cc1F | -22% | 20µM*
O=C1c2oc3ccccc3c(=O)c2C(c2ccc(Br)cc2)N1c1ccccn1 (stereo not given) | 1% | 2%
COc1ccc(C2CC(c3ccccc3)=NN2C(=O)COC(=O)c2cccnc2Cl)cc1 (stereo not given) | -7% | 16%
O=C(CNC(=O)c1ccccc1F)OCC(=O)N1CCCCC1 | 16µM* | ?
COc1ccc(C(=O)CSc2nnc(-c3cc(C)on3)o2)cc1 | -5% | -16%
CC(=O)Oc1ccc(C(=O)[C@H]2[C@H]3C(=O)N(c4ccccc4)C(=O)[C@H]3[C@@H]3C=CC=NN32)cc1 | 0% | 19%
Cc1cccc(C(C)C)c1NC(=O)C1CCCN1S(=O)(=O)c1cccc2nsnc12 (stereo not given) | 0% | -11%
COc1ccc2c(CC(=O)Nc3ccc(C)cc3)coc2c1 | -8% | -14%
O=S(=O)(c1ccc(Cl)cc1Cl)n1ccnc1 | 1% | -7%
CSc1nnc2c(n1)OC=Nc1ccccc1-2 | -6% | -7%
COc1ccc(NC(=O)c2nn(C34CC5CC(CC(C5)C3)C4)cc2[N+](=O)[O-])cc1 | -4% | -1%
O=C(OCC1CCCO1)c1ccc2c(c1)N(Cc1ccccc1Cl)C(=O)c1ccccc1S2(=O)=O (stereo not given) | 1% | -29%
CCCCOc1ccc(-c2nnn(CC(=O)c3c[nH]c4ccccc34)n2)cc1 | 6% | 7.9µM*
Cc1cccc(NC(=O)c2oc3ccccc3c2NC(=O)Cc2coc3cc(C)cc(C)c23)c1 | 0% | -10%
c1ccc(Nc2ncnc3ccc(-c4cccnc4)cc23)cc1 | 1% | -1%
SMILES | Cruzain inh Det | Cruzain inh noDet
O=C(Nc1ccccc1)c1cn(-c2ccccc2)nc1-c1ccccc1 | -5% | 29%
Cc1ccc(C(=O)c2coc3c2C(=O)C(=O)c2ccccc2-3)cc1 | -2% | 13µM*
Cc1cc(C)cc(NC(=O)N2CCN(c3cc(-c4noc(C)n4)ccc3C)CC2)c1 | -3% | 16%
O=C(Nc1cc(Cl)cc(Cl)c1)c1cc(S(=O)(=O)N2CCc3ccccc3C2)ccc1F | 1% | 16µM*
O=c1oc2c3c(ccc2c2ccccc12)OCN(Cc1ccccc1Cl)C3 | -3% | -10%
O=C(/C=C\c1ccccc1)NC1CC(=O)N(c2ccccc2)C1 (stereo not given) | -2% | 1%
CC(C)(C)c1ccc(/C=C/C(=O)c2ccc(NC3=NCCCS3)cc2)cc1 | -24% | 32µM*
O=C(CCSc1ccccc1)Nc1nc2c(s1)COc1ccccc1-2 | -7% | 32µM*
O[C@H]([C@H](O)[C@@H](O)c1nc2ccccc2[nH]1)[C@@H](O)c1nc2ccccc2[nH]1 | 1% | 5%
COc1ccc(-c2n[nH]c3c2C(c2ccc(O)cc2)N(c2ccc(Br)cc2)C3=O)cc1 (stereo not given) | -1% | ?
CC(C)c1ccc(C2N=C(N)Nc3nc4ccccc4n32)cc1 (stereo not given) | 1% | 3%
CCc1c(O)nc(SCC(=O)Nc2ccc3c(c2)CCC3)[nH]c1=O | 1% | -12%
Cc1cccc(C)c1NC(=O)CSc1nnc(-c2ccco2)c(-c2ccco2)n1 | ? | -18%
O=C(COc1cc(Cl)ccc1Cl)Nc1ccc2c(c1)CCC2 | -1% | 25µM*
Cc1nn2c(NCCCN3CCOCC3)c3c(nc2c1-c1ccccc1)CCC3 | -2% | -5%
COc1ccc(-n2nc(C(=O)Nc3cc(C)c(Cl)cc3OC)c3c4ccccc4n(C)c3c2=O)cc1 | -1% | -5%
Cn1c(SCC(=O)Nc2ccc3c(c2)oc2ccccc23)nnc1-c1ccccc1 | 0% | 13µM*
Cc1ccc(N2CCN(S(=O)(=O)c3ccc(Cl)c4ccccc34)CC2)c(C)c1 | -1% | 10µM*
O=C(O)c1cc2ccc3ccccc3c2oc1=O | ? | 25µM*
O=C(Nc1ccccc1)N1CCCC2(CCN(C(=O)c3cccc(F)c3)CC2)C1 | 1% | 3%
CC(C)(C)C(=O)Nc1nc2c(s1)COc1ccccc1-2 | -13% | 6%
CC(Oc1ccc(-c2ccccc2)c(F)c1)c1ccn(S(=O)(=O)c2ccc(Cl)cc2)n1 (stereo not given) | 11% | ?
Nc1c(C(=O)Nc2ccccc2Br)sc2nc(-c3cccs3)ccc12 | -8% | 20µM*
COc1cc(NC(=O)c2nnn(CC(=O)Nc3ccccc3)c2N)cc(OC)c1 | 1% | -20%
Cc1ccc2c(c1)-c1c(ssc1=S)C(C)(C)N2C(=O)c1ccco1 | -16% | 16µM*
SMILES | Cruzain inh Det | Cruzain inh noDet
CCC(=O)Nc1ccc2c(c1)C(=O)c1ccccc1C2=O | -7% | 7%
COc1ccc(-c2nnn(CC(=O)c3c[nH]c4ccccc34)n2)cc1OC | 1% | 0%
COc1cccc(/C=N/NC(=O)c2ccc(=O)n(C)c2)c1O | -3% | -12%
O=S(=O)(Nc1nc(-c2sccc2Cl)cs1)c1cc(Cl)ccc1Cl | 20µM* | ?
CCOC(=O)c1ccc(N=C2C(=S)N(c3ccc(C(=O)OCC)cc3)C(=N)N2/N=C/c2ccccc2)cc1 | -12% | 13µM*
O=C(N/N=C/c1ccc(OC(=O)c2cccs2)cc1)c1cccc(F)c1 | -22% | 20µM*
Cc1ccc(SCCNC(=O)CN(c2ccccc2)S(=O)(=O)N(C)C)cc1 | -5% | 5%
Cc1ccc(Cl)cc1NC(=O)C(NS(=O)(=O)c1ccc2c(c1)CCC(=O)N2)c1ccccc1 (stereo not given) | 1% | -15%
c1ccc2c(c1)ccc1cc3c(ccc4ccccc43)cc12 | 4% | -10%
CCCCOc1c(Cl)cc(C(=O)N(Cc2ccc(C)o2)C2CCS(=O)(=O)C2)cc1Cl (stereo not given) | -12% | ?
CC1=NN(C(=O)c2ccncc2)C(=O)[C@@H]1N=Nc1ccc2ccccc2c1 | -3% | -5%
Cc1c(Cl)ccc2sc(NC(=O)c3ccc(S(=O)(=O)N4CCCc5ccccc54)cc3)nc12 | 1% | ?
CSc1nnc(-c2ccco2)c(-c2ccco2)n1 | 14µM* | 13µM*

Screening data (PubChem)
